Screening results: PubChem BioAssay, National Center for Advancing Translational Sciences (NCATS)
Shiga toxin inh: A qHTS for Small Molecule Inhibitors of Shiga Toxin. Vero cells, Shiga toxin protein synthesis inhibition reporter. inhibition, % at 38.7 µM. 9.2% of 290,000 active; in the data active = inhibition mostly above about 28%, no sharp cut-off; inactive = mostly below about 43%
Cycloheximide cs: Cycloheximide Counterscreen for Small Molecule Inhibitors of Shiga Toxin. cell reporter, cycloheximide protein synthesis inhibition counterscreen. max response, %. 12% of 300,000 active. AID 2314, 2010; in the data active = max response mostly above about 13%, no sharp cut-off; inactive = mostly below about 14%; also: read at 38.3 µM for the half of the compounds with a filed dose
AmpC inh no detg: qHTS Inhibitors of AmpC Beta-Lactamase (assay without detergent) | 0.52% of 330,000 active | AID 485341, 2010 | AmpC nitrocefin hydrolysis, absorbance 480 nm, 0.0001% Triton | Potency, µM (highest dose often 57.1 µM), hits mostly inhibitors; also: nearly all actives have a fitted effect of over 20% in size
Target sequence (P00811 whole entry, looked up): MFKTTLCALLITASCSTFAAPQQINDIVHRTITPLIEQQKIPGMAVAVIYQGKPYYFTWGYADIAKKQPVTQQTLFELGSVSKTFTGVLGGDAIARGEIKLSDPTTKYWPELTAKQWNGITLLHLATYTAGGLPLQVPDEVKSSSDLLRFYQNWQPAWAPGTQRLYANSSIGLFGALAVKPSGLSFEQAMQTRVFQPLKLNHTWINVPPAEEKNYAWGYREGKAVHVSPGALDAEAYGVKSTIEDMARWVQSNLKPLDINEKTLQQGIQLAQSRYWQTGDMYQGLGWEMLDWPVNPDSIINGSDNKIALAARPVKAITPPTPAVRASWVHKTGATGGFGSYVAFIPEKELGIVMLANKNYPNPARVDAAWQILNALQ
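20 mM phosphate pH 7.0 + 0.01% (detergent screen) or 0.0001% Triton X-100; 5.3 nM AmpC reagent; cpd preinc 15 min RT; nitrocefin (800 uM stock) to start; A480 q20 s × 4 min; Activity was normalised to no-enzyme and no-compound control wells.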
AmpC detergent: qHTS Inhibitors of AmpC Beta-Lactamase (assay with detergent) | P00811 | AmpC hydrolysis of nitrocefin, absorbance 480 nm, 0.01% Triton | Potency, µM (highest dose often 114 µM), actives largely listed as inhibitors | 0.041% of 370,000 active; also: nearly all actives have a fitted effect of over 25% in size
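AmpC (5.3 nM in the dispensed reagent) in 20 mM phosphate pH 7.0 with 0.01% (detergent screen) or 0.0001% Triton X-100 was preincubated with compounds for 15 min at room temperature. Nitrocefin was then added from an 800 uM solution, and hydrolysis was followed at 480 nm.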
NS1 function inh: qHTS Assay for Inhibitors of Influenza NS1 Protein Function | Potency, µM (doses to about 46.1 µM) | 0.4% of 270,000 active | AID 2326, 2010; calls by dose curve; also: actives are rising curves; nearly all actives have a fitted effect of over 50% in size
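Compounds were scored for reversing the slow growth caused by influenza A NS1 in S. cerevisiae, measured by optical density at 600 nm. Assay medium contained 2% galactose at pH 6.0; NS1-free yeast of the same strain were the positive control.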
Of the large screens only hits and unclear results are named; the others gave an inactive call. The full list was thinned out, with hits kept by preference. Unless noted, calls follow the shape of the dose curve; as a rule, active = well fitted curve in the direction sought with a large enough effect; inconclusive = small, poorly fitted or top-dose-only effect, or another doubt; inactive = no such curve, though single readings can be large; an effect the other way counts as inactive or inconclusive.

O=C(Nc1nc2ccccc2c2nc3ccccc3n12)c1ccc(F)cc1	none
Cc1ccc2[nH]c3c(c2c1)CN(C(=O)CN1CCCc2ccccc21)CC3	Shiga toxin inh 69, Cycloheximide cs 19, AmpC detergent inconclusive
COc1ccccc1CN1CCC(n2nccc2NC(=O)CCc2ccccc2)CC1	none
O=C(Nc1ccc(N=Nc2ccccc2)cc1)c1cccc(Cl)c1	none
COc1ccc(OCC(=O)NC(=S)NNC(=O)COc2ccc(Br)cc2Cl)cc1	none
CC(=O)c1cccc(NC(=O)CSc2nnc3ccc(-c4ccc(C)cc4)nn23)c1	none (no result: Shiga toxin inh, Cycloheximide cs, AmpC inh no detg, NS1 function inh)
CC(C)[C@H](NC(=O)c1ccccc1)C(=O)OCC(=O)c1ccccc1F	Cycloheximide cs 16
Clc1ccc(OCCCN2CCCCC2)c(Br)c1	Shiga toxin inh 12.2, Cycloheximide cs 70.9
CCOC(=O)c1sc(NC(=O)c2cncc(Br)c2)nc1C	Shiga toxin inh 56.5, AmpC detergent inconclusive
CSc1nn(Cc2ccc(Br)cc2)c(N(C(C)=O)C(C)=O)c1S(=O)(=O)c1ccccc1	none (no result: Shiga toxin inh, Cycloheximide cs, AmpC inh no detg, NS1 function inh)
O=C(Cc1ccccc1)N1CCc2ccccc21	Shiga toxin inh 40, Cycloheximide cs 27
Cc1ccc(NC(=S)NNC(=O)c2nn(C)c(C)c2Cl)cc1	Shiga toxin inh 93, Cycloheximide cs 36
COc1ccc(OCc2cc(C(=O)N3C[C@H]4CC[C@H]3C4)no2)c(Cl)c1	Shiga toxin inh 88, Cycloheximide cs 36
O=C(NC12CC3CC(CC(C3)C1)C2)N1CCN(C(=O)c2ccco2)CC1	AmpC detergent inconclusive (no result: NS1 function inh)
CCc1ccc(C(=O)Nn2c(C)nc3ccccc3c2=O)cc1	none
O=C(Nc1nnc(CC(=O)N2CCOCC2)s1)C1COc2ccccc2O1 (stereo not given)	AmpC detergent inconclusive
O=C(N/N=C/c1c(O)n(-c2ccccc2)c(=O)[nH]c1=O)c1ccncc1	none
CC(=O)Nc1ccc(/C(C)=N/NS(=O)(=O)c2ccccc2)cc1	Cycloheximide cs 23
NC(=O)c1ccc(NCC2CCCO2)c([N+](=O)[O-])c1 (stereo not given)	none
CC1(C)CC(=O)C2=C(C1)Nc1ccccc1NC2c1nc2ccccc2[nH]1 (stereo not given)	Shiga toxin inh 118, Cycloheximide cs 42, AmpC detergent inconclusive
Cc1cccc(CS(=O)(=O)c2nnc([C@H](Cc3ccccc3)NC(=O)OC(C)(C)C)o2)c1	AmpC detergent 40µM
Cc1ccc(C(=O)C2CN(C)CC2C(=O)c2ccc(C)cc2)cc1 (stereo not given)	Shiga toxin inh 38.8, Cycloheximide cs 23.2
O=C(c1cc2ccccc2oc1=O)N(Cc1cccs1)C1CCS(=O)(=O)C1 (stereo not given)	Shiga toxin inh 144, Cycloheximide cs 47
Cc1[nH]c2ccccc2c1-c1nc2ccccc2[nH]1	Shiga toxin inh 56, Cycloheximide cs 48
O=C(Cc1nc2ccccc2[nH]c1=O)c1ccccc1	Shiga toxin inh 69, Cycloheximide cs 51 (no result: NS1 function inh)
COc1cc(OC)cc(-c2c(-c3cccs3)c3cc(-c4ccn[nH]4)ccc3n2C)c1	none (no result: Shiga toxin inh, Cycloheximide cs, NS1 function inh)
CCC(=O)Nc1nc2cc(OC)ccc2s1	Shiga toxin inh 183.5, Cycloheximide cs 55.4, AmpC detergent inconclusive
O=C(/C=C/c1cccc(Br)c1)N1CCN(c2ccccn2)CC1	none (no result: NS1 function inh)
O=C(N/N=C/c1ccccn1)NC12CC3CC(CC(C3)C1)C2	Shiga toxin inh 70, Cycloheximide cs 39
CC(C)c1ccc(NC(=O)[C@@H](C)NC(=O)[C@@H]2Cc3ccccc3CN2)cc1	none
O=S(=O)(c1ccccc1F)N1CCN(CCc2ccccc2)CC1	AmpC detergent inconclusive
Cc1cccc(/N=C/c2c(O)[nH]c3ccccc23)n1	Shiga toxin inh 92, Cycloheximide cs 46
Nc1ccccc1SCC(=O)N1CCc2ccccc21	Cycloheximide cs 41.0
CCCCNC(=O)c1cc2ccccc2s1	Shiga toxin inh 71, Cycloheximide cs 38 (no result: NS1 function inh)
O=C(CNc1ccccc1OC(F)F)N1CCc2ccccc21	Shiga toxin inh 45.0, Cycloheximide cs 32.0 (no result: NS1 function inh)
CCOC(=O)C(NC(=O)CC)(Nc1ccccc1OC)C(F)(F)F (stereo not given)	Cycloheximide cs 17, AmpC detergent inconclusive
Cc1ccc(C(=O)Nc2nnc(C)s2)cc1	Shiga toxin inh 64, Cycloheximide cs 27 (no result: NS1 function inh)
NC(=O)C1CCN(Cc2ccc(OCc3ccccc3)cc2)CC1	Shiga toxin inh 54.3, Cycloheximide cs 25.0
O=C(O)c1ccc(N2C(=O)CC(SC(=Nc3ccccc3)Nc3ccccc3)C2=O)cc1 (stereo not given)	NS1 function inh inconclusive
Cc1cccc(-n2nnc(C(=O)NCc3ccco3)c2N)c1	Shiga toxin inh 38, Cycloheximide cs 21
